Measured values as given in PMC5540273 (PLoS ONE, 2017).

The compounds below were run on WNK4. Conditions: concentration: 1 μM, replicates: in singlicate; n = 1.
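Further: KINOMEscan kinase panel screen.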

SMILES	%Inh [%]
CC(C)(C)n1cnc2c(N)ncnc21 [SKF-97359]	0
Cc1cccc(Cn2ccn3c(=O)cc(N4CCOCC4)nc23)c1 [GSK2297542]	8
c1ccc(-c2cc(-c3c[nH]nc3-c3ccccn3)ccn2)cc1 [GW576604]	11
O=C(Nc1cccc(-c2nn3ncccc3c2-c2ccnc(Nc3cccc(C(F)(F)F)c3)n2)c1)c1c(F)cccc1F [GSK299495]	27
COc1cc2c(cc1OC[C@@H](O)CO)ncc1c3ccc(C#N)cc3[nH]c21	0
N#Cc1ccc(-c2cc(-c3c[nH]nc3-c3ccccn3)ccn2)cc1 [GW693028]	30
Fc1ccc(-c2ncn(CCCN3CCOCC3)c2-c2ccccn2)cc1 [SB-211742]	0
COc1ccc(Nc2nccc(N3CCC(NC(=O)Nc4cccc(C(C)=O)c4)C3)n2)cc1 (centres unmarked) [GSK1379731]	0
Cn1cc(-c2ccc3c(c2)CCN3C(=O)Cc2ccccc2Cl)c2c(N)ncnc21 [GSK2608885]	25
CNc1ncnc2[nH]ncc12 [SKF-18355]	0
Cc1cccc(-c2nc(Nc3ccc4ncsc4c3)c3ccccc3n2)n1 [GW867588]	0
[2H]C([2H])(c1cccc(C(F)(F)F)c1C)n1ccn2c(=O)nc(N3CCOCC3)cc12 [GSK2336394]	36
Cc1c2ccc(N(C)c3ccnc(Nc4cccc(S(N)(=O)=O)c4)n3)cc2nn1Cc1ccccc1.Cl.Cl [GW787226]	0
O=C(c1ccc(-c2cc(-c3c[nH]nc3-c3ccccn3)ccn2)cc1)N1CCOCC1 [GW812171]	0
